Reference: the supplement of paper PMC5499739
The full ranking holds about 16,000 sequences; the median of “Z-score” is about -0.37, and the highest 2% start at about 3.2. This is one part of a sample in which the highest values are shown more often than they occur.

system: RBM10 RRM1-ZnF (GST-tagged construct); assay: RNAcompete 7-mer binding Z-score; higher = stronger binding preference
Procedure: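 RNAcompete: 20 pmol GST-tagged RBM10 RNA-binding constructs were incubated with a designed RNA pool of about 241,000 sequences up to 41 nt (1.5 nmol) on glutathione beads for 30 min at 4 °C and washed. Bound RNAs were identified by microarray hybridisation. Each RNA 7-mer is scored by a one-sided Z-score of its enrichment, computed over probes that contain the 7-mer within longer pool sequences.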

Sequence | RNAcompete 7-mer binding Z-score
GGGAGGG | 4.74
CAAGGAA | 1.48
GUCCGAC | -0.662
GUCCGGA | 0.0625
UUAUGAU | -0.353
GAGGAGG | 2.97
AGCGGGG | 4.14
GAAGGGA | 4.52
GGUAGCC | 0.784
CAAAACG | -0.119
GGAAAAG | 3.24
CGGUAAG | 1.26
UGGCGGA | 1.83
CAGUGGA | 1.38
GCGGGGG | 3.94
GGGGUAG | 4.61
GCAGGGA | 2.92
AGGUGUA | 1.74
GUAGGGC | 2.49
UGAAGGC | 1
CGAACGG | 1.21
GAUGGGU | 3.53
GGGCAGG | 3.39

Sequence | RNAcompete 7-mer binding Z-score
UGGGAUU | 1.9
GUUUGUG | 0.865
CUAGGGG | 2.46
CAGGAGA | 1.93
GUAUGGG | 4.25
UUGCCGU | -0.659
AGCGGGA | 3.31
CCGUGCC | -0.532
UGAGGUA | 1.97
AUUUUCG | -0.87
CUGAGGG | 1.81
AUGGUGC | 1.03
CGUUGAG | -0.0512
CGGGGUG | 3.76
UGAACAC | -0.347
AAGGCCA | -0.00896
GGUGCGG | 2.92
CGGGUGC | 1.85
UCGGGUU | 1.12
GUGGAGC | 2.91
UAUGGAG | 1.67
AGCUUAC | -0.639
UUGAGGG | 3.4

Sequence | RNAcompete 7-mer binding Z-score
GCUAUGC | -0.269
UUGCCGC | -0.662
CAGUGAG | 0.706
AUGUGGA | 2.27
UUAUCAG | -0.399
UCGAAGA | -0.171
AGUACAA | -0.158
AAUGGGA | 4.35
UUACUAC | -0.707
AUACGAA | -0.194
AUUGGGU | 2.9
AAGGGGG | 4.31
ACGGUUG | 1.78
CAAGGGU | 2.65
UGUGUCG | 0.043
UCCUUGC | -0.733
GUUUGGG | 3.59
UUUUGAU | -0.629
ACGCUCG | -0.636
ACUUAUG | -0.655
GGGUGUA | 3.43
UGCGGGU | 2.92
CUGGGAA | 1.47

Sequence | RNAcompete 7-mer binding Z-score
GCGAGGA | 1.93
GGUGGUU | 2.61
GGACGUA | 0.833
UGAAGGA | 2.99
GAAGUGU | 1.08
CCCGCUC | -0.552
AGGUAGC | 0.803
CGAAUGG | 1.29
AGAAGAG | 1.64
AGAGGUG | 2.04
AUACAAU | -0.539
AGUGGAU | 2.35
GCCCGCC | -0.132
UCGCACU | -0.565
GUGGUGC | 1.76
CUAUGGG | 1.13
AGAGAGG | 1.27
GAGGGAC | 2.06
AAGGAAC | 2.26
UCUGACG | -0.535
UGGUGGG | 4.74
CGGAGAA | 1.36
UACUUUC | -0.974

Sequence | RNAcompete 7-mer binding Z-score
CGAGCGU | 0.0495
GAGGGGG | 2.9
UUGGGGG | 3.56
GGAUGGU | 3.9
GAGGGGC | 2.44
UAGUCGA | -0.191
GAAGGCU | 0.621
AACGUCA | -0.574
GGGAAAA | 3.4
GACGGGU | 2.36
UAUGGGA | 2.85
UACCCAG | -0.659
CGGUUAG | 0.881
GAAUCGG | 1.41
UGCGGGA | 1.87
AAGGAUG | 4.14
UUGGGUG | 3.83
CUGCGGA | 0.199
GACCGGC | -0.532
CCCUGGA | -0.123
ACGAGGG | 3.35
AAGGUGG | 4.39
AAAAUAU | -0.324

Sequence | RNAcompete 7-mer binding Z-score
GUGGGAC | 2.35
GAAGGAC | 2.33
AGGGAAC | 2.57
AUGGGUC | 2.19
AGAUAAA | 0.0463
AGAAGCU | -0.48
GAACGGG | 4.25
CGCGGGA | 1.05
GUGGGCG | 3
AUCUUAU | -0.863
AUUUAUC | -0.691
GGGAACA | 2.67
AGGUACG | 0.751
AAGGAAU | 2.28
CCACUCU | -0.711
AGUGGGA | 4.13
GGGUGAU | 3.22
CGGAAAG | 1.84
AAUAGGC | 0.192
UUAGAGG | 1.31
UGAAGCG | 0.608
GGGCGAG | 3.37
GGGCUAU | 0.849

Sequence | RNAcompete 7-mer binding Z-score
UCAACAC | -0.461
GAUAGGG | 4.05
GAUAUAU | -0.178
UGGGUUU | 2.64
ACCCACU | -0.675
GAUAUGG | 3.3
AUGGUGG | 3.82
GUGGAGU | 2.67
UGGUGGU | 2.8
AGAAUGG | 3.27
GGGGAGC | 2.29
GGGGUCA | 2.86
UGGUACG | 1.43
UUCUUAG | -0.698
UCCGAUG | -0.464
CAAAGGU | 1.15
AGGGUUC | 0.985
GAGAAGG | 4.53
GAGCAUU | -0.353
AAUGGCU | 0.303
ACAGAAG | 0.595
ACGCCGC | -0.633
GGGGUUU | 3.16

Sequence | RNAcompete 7-mer binding Z-score
GGGGCGU | 2.64
CCGGGGG | 1.54
UGGGAUG | 3.61
CAGGGAU | 2.36
CAUAACA | -0.444
CUGGCGG | 0.508
ACAACCA | -0.464
GAGGUGU | 2.37
GUUCGAG | -0.00571
CAGAGGU | 1.25
ACGGGGA | 3.04
GAGUUAA | 0.29
GGAGGCU | 1.41
AGUCUAC | -0.584
UCCCUUU | -0.912
CGUGAUC | -0.704
GGGCAUA | 1.66
AAGUGGG | 3.73
UUUCGUA | -0.779
UGGAUGG | 4.14
UUGGGGU | 3.27
AGCUGGA | 0.8
